Drawing on PubChem BioAssay (Tox21), this text covers Potency and cytotoxicity increase for 40 compounds.

Several values for one entry are separate records, joined by “and”; a condition that tells them apart may be missing. Equal values may be shown once. Inconclusive results are not listed. A call without a number means that no potency is given here. Activity calls are given as the source filed them. Calls follow the shape of the dose curve; as a rule, active = well fitted activation curve with a large enough effect in the repeat runs; inconclusive = weak or mixed curves; inactive = flat fitted curve, though single readings scatter.
Potency is read from the fitted curve at half-maximal effect.

The experiment in a line: A CellTox Green Cytotoxicity Assay to monitor cytotoxicity in HEK293 cells - 40 hour (AID 1224871). Also: nearly all actives have a fitted effect of over 45% in size. Particulars: CellTox Green fluorescence; series mostly up to 76.8 µM. The text has this:
National Center for Advancing Translational Sciences [NCATS]
NIH Chemical Genomics Center [NCGC]
U.S. Environmental Protection Agency [EPA]
National Institutes of Environmental Health Sciences [NIEHS]
National Toxicology Program [NTP]
Cell-based models are critical for drug discovery. Determining the natural cytotoxic effects resulting from test compounds is an essential research activity. A CellTox Green Cytotoxicity Assay to monitor cytotoxicity in real time of continues cell culture during 40 hours of the compound treatment was used to screen Tox21 10K library compounds in Hek293 cells. CellTox Green Cytotoxicity Assay is a nonlytic, homogeneous, biofluorescent method to measure cytotoxicity in cell culture after experimental manipulation. The assay system uses a proprietary asymmetric cyanine dye that is excluded from viable cells but preferentially stains the dead cell's DNA. […] Viable cells produce no appreciable increases in fluorescence. Therefore, the fluorescence signal produced by the binding interaction with dead cell DNA is proportional to cytotoxicity.
The mixture of Hek293 cell suspension and reagents were dispensed at 600cells/6 ul/well in 1536-well tissue culture treated black solid bottom plates using a Multidrop dispenser. After the assay plates were incubated at a 37 C/5% CO2 incubator for 5 hours, 23 nL of compounds dissolved in DMSO, positive and negative controls was transferred to the assay plate by a pintool work station. The plates were incubated at 37 C for 40 hours. The fluorescence intensity were measured at 0h, 8h, 16h, 24h, 32h and 40h time points using ViewLux plate reader during compound treatment.
Regarding `CCN(CC)CCOC(=O)C1(C2CCCCC2)CCCCC1`, the Potency is 23.9 µM (active). On the same count and under the same terms, the entry for `CC(=O)OC1CCCCC1` is “inactive”; for `CCNc1nc(NC(C)CC)nc(OC)n1` (stereo not given) it is “inactive”.

Turning to `CCOC(=O)N1CCC(=C2c3ccc(Cl)cc3CCc3cccnc32)CC1`, the Potency is 43.6 µM (active). On the same count and under the same terms, the entry for `CCc1c(C(=O)O)c(=O)cnn1-c1ccc(Cl)cc1` is “inactive”; for `OCCCc1cccnc1` it is “inactive”; for `CCCC(O)C(O)CO` (stereo not given) it is “inactive”.

For the compound `CCc1c(Br)c(Br)c(Br)c(Br)c1Br`, the Potency entry was “inactive”. Same read-out and setting: the figure for `CSc1c(Cl)c(Cl)c(Cl)c(Cl)c1Cl` is 48.7 µM (active); for `CN(C)CCN1CCOCC1` it is “inactive”; for `CCc1ccc(O)c(C(C)(C)C)c1` it is 38.9 µM (active). For `COc1ccc(-n2nc(CCC(=O)N(C)O)cc2-c2ccc(Cl)cc2)cc1`, the Potency result is “inactive”. The same measure, in the same setting: the entry for `O=C1c2c(O)ccc([N+](=O)[O-])c2C(=O)c2c([N+](=O)[O-])ccc(O)c21` is “inactive”; for `C=CC(C)C#N` (stereo not given) it is “inactive”; for `[O]=[Zr]` it is “inactive”. For the compound `CC1=C(/C=C/C(C)=C/C=C/C(C)=C/C(=O)Nc2ccc(O)cc2)C(C)(C)CCC1`, the Potency result was “inactive”. On the same count and under the same terms, the entry for `CC(C)=C1CC[C@@H](C)CC1=O` is “inactive”; for `CCCCCCOc1cc(C)c(O)c(C)c1C` it is 44.2 µM (active); for `COc1ccc2sc(C(=O)Nc3nnn[nH]3)c(OC(C)C)c2c1` it is “inactive”. Turning to `CCOCOCC`, the Potency result is “inactive”.

As for `CCCC(C)CCC(C)=O` (stereo not given), the Potency result is “inactive”.

For `O=C(O)CC(=O)O`, the Potency result is “inactive”. The same measure, in the same setting: the entry for `OCCC(O)CO` (stereo not given) is “inactive”.

As for `CCCCCCCCCCCCCc1ccccc1`, the Potency entry is “inactive”. Same read-out and setting: the figure for `c1cc2c3c(c1)ccc1cccc(c13)C2` is 50 µM (active). In the case of `CC(=O)Oc1ccc(C2(c3ccc(OC(C)=O)cc3)Oc3ccccc3NC2=O)cc1`, the Potency result is “inactive”. As to `CCCCN(C)C`, the Potency result was “inactive”.

For the compound `C=C/C=C/C=C/CCCCC`, the cytotoxicity increase was 10.9% [at 15.8 µM] (inactive). Take `COc1cccc(CCc2ccccc2OCC(CN(C)C)OC(=O)CCC(=O)O)c1` (stereo not given): the Potency result is “inactive”. Same read-out and setting: the entry for `Nc1ncnc2c1ncn2[C@@H]1O[C@H](COP(=O)(O)O)[C@@H](O)[C@H]1O` is “inactive”; for `CCN=c1cc2oc3cc(NCC)c(C)cc3c(-c3ccccc3C(=O)OCC)c-2cc1C` it is 7.73 µM (active) and 12.3 µM (active). The same measure, in the same setting: the entry for `O=S(=O)(O)CCCN1CCOCC1` is “inactive”; for `CCCCCCCC(=O)OCC` it is “inactive”; for `CC(C)(C)CC(C)(C)c1ccccc1O` it is 39.1 µM (active). Same read-out and setting: the entry for `OCCCS` is “inactive”; for `CCC(C)c1ccccc1` (stereo not given) it is “inactive”. Take `COC(=O)NCCC[Si](OC)(OC)OC`: the Potency entry is “inactive”. On the same count and under the same terms, the figure for `CCN(CC)CCOc1ccc(C(O)(Cc2ccc(Cl)cc2)c2ccc(C)cc2)cc1` (stereo not given) is 23.9 µM (active). Turning to `O=Nc1ccc(NO)cc1`, the Potency entry was “inactive”. The same measure, in the same setting: the entry for `CC(C)(C)c1cc(CCC(=O)NCCCCCCNC(=O)CCc2cc(C(C)(C)C)c(O)c(C(C)(C)C)c2)cc(C(C)(C)C)c1O` is “inactive”.
